Here are results for 26 compounds from PubChem BioAssay (EPA / NIEHS).

Each structure is given as a SMILES string. “And” between values parts separate entries of the source, which are not always exact repeats. Equal entries are not always repeated. Results filed as inconclusive are left out. The source made the active and inactive calls. The calls were made as follows: active = hit-call score of the fitted dose curve at least 0.9, where 1 is the maximum; inconclusive = response in the unintended direction; inactive = score below 0.9.

Sequence of Estrogen receptor (Homo sapiens) + Estrogen receptor beta (Homo sapiens) (P03372 whole entry, looked up, the tested form may be a part): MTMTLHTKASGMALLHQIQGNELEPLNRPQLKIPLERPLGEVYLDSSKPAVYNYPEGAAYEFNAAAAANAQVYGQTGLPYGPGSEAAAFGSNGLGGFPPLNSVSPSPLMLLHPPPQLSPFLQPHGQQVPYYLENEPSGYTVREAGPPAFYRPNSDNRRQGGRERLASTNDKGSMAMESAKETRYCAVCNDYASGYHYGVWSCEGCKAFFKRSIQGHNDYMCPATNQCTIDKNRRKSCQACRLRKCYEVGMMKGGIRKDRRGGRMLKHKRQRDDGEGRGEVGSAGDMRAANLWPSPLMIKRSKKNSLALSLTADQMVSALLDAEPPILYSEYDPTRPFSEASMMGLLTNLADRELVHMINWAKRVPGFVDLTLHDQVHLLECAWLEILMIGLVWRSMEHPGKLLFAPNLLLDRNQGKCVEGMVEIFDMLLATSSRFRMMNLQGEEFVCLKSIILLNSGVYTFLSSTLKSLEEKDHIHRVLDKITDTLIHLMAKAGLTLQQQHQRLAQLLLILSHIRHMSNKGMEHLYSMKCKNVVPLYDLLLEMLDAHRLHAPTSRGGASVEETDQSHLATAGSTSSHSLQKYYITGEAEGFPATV
Sequence of Estrogen receptor (Homo sapiens) + Estrogen receptor beta (Homo sapiens) (Q92731 whole entry, looked up, the tested form may be a part): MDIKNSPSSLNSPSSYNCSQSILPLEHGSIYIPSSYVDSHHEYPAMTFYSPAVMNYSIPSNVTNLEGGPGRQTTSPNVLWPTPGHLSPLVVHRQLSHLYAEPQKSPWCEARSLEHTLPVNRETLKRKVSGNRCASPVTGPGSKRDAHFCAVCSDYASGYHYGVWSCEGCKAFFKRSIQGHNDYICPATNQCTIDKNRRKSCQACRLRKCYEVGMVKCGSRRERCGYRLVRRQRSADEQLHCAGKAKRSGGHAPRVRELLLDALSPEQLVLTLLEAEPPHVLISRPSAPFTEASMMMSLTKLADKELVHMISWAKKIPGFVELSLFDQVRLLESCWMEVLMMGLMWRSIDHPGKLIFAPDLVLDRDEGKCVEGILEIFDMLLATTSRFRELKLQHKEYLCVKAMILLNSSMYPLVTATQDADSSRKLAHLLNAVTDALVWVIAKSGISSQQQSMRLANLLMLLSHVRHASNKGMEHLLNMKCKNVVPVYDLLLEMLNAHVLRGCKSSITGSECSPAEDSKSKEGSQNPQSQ
Sequence of Glucocorticoid receptor (Homo sapiens) (P04150 whole entry, looked up): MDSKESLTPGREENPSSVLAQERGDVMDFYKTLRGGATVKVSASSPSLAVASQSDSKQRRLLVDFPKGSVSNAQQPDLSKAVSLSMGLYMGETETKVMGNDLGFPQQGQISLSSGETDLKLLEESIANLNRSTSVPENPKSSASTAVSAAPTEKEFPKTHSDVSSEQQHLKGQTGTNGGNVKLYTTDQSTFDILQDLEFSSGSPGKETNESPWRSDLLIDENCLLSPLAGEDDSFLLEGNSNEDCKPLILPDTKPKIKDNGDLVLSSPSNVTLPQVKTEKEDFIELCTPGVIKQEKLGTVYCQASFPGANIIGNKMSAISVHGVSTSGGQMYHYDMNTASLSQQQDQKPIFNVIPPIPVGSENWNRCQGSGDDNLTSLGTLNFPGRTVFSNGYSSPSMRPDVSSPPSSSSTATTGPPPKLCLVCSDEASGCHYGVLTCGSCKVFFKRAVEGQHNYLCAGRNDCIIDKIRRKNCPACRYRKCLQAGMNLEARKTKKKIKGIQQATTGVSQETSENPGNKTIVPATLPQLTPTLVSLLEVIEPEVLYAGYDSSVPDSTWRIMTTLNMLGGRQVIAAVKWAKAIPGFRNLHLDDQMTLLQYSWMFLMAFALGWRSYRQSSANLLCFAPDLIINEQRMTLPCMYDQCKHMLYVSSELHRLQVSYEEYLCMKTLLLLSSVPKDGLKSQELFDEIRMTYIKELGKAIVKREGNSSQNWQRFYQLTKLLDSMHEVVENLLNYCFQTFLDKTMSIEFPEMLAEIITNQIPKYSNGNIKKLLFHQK
Sequence of Androgen Receptor/SRC-1 Co-activator, AR (gene 367) (P10275 whole entry, looked up, the tested form may be a part): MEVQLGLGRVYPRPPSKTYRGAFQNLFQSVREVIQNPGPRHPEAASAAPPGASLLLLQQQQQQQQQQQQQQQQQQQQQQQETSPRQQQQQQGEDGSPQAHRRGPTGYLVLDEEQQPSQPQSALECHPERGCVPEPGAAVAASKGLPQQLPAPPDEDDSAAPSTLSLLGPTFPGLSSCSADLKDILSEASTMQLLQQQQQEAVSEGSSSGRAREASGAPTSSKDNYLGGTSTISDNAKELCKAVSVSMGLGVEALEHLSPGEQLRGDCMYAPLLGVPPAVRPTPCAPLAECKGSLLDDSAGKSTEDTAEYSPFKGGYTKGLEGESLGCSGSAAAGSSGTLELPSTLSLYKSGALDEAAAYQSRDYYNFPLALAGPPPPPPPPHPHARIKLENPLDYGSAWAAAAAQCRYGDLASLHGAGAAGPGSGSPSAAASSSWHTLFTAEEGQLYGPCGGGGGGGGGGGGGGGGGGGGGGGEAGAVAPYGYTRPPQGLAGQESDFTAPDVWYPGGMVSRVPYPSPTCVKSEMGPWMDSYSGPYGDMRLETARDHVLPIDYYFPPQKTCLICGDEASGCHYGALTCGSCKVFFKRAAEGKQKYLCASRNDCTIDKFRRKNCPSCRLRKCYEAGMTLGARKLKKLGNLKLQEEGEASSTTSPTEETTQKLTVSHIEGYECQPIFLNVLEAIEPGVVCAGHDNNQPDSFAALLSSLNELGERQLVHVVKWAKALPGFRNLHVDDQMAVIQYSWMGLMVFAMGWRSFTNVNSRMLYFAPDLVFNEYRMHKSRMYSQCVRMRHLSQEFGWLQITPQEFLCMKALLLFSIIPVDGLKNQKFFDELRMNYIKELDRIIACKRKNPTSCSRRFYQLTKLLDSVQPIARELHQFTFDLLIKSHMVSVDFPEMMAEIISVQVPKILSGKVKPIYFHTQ
Sequence of human Peroxisome Proliferator-activated Receptor alpha (PPARa), PPARA (gene 5465) (Q07869 whole entry, looked up): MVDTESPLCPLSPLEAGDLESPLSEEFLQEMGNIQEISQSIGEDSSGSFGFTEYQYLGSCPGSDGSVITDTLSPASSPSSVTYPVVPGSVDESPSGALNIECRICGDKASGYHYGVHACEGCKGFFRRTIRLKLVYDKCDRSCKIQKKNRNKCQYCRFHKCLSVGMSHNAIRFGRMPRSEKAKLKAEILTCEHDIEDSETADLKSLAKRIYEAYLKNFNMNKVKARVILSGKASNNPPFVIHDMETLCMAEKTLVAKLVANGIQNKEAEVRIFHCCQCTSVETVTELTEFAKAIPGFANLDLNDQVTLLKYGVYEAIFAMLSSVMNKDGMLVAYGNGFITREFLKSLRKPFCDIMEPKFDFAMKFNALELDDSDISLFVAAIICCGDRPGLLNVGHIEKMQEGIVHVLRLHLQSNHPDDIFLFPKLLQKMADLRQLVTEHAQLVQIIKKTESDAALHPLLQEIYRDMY

For one assay, the target named is Androgen Receptor/SRC-1 Co-activator, AR (gene 367) (UniProt P10275). As to the kind of experiment: OT_AR_ARSRC1_0960: Odyssey Thera (OT) 16-hour HEK293T Protein-Complementation Assay for Androgen Receptor/SRC-1 Co-activator (AID 2283353).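 Also: actives raise the signal above DMSO so potency reflects increased AR and SRC-1 complex.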 In outline:
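HEK293T cells stably expressing AR and SRC-1 fused to Venus YFP fragments, imaged 16 h after dosing. Nuclear/cytoplasmic fluorescence ratio at 488 nm from at least 400 cells per image; gain of signal relative to DMSO.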
As for `NS(=O)(=O)C(F)(F)C(F)(F)C(F)(F)C(F)(F)C(F)(F)C(F)(F)C(F)(F)C(F)(F)F`, the concentration at half-maximal activity (AC50) (commonly the concentration giving half of the maximal activity seen) is 68.4 µM (active).

Consider `CCNc1nc(NC(C)C)nc(SC)n1`, for which the call was inactive.

Consider `c1cc2ccc3cccc4ccc(c1)c2c34`, for which the compound was called inactive.

With `O=C(N[C@H]1CN2CCC1CC2)c1cc2ccoc2cn1`, the call was inactive.

`Cc1ccccc1CO[C@@H]1C[C@@]2(C(C)C)CC[C@]1(C)O2`: the AC50 was 79.7 µM (active).

On to `O=C(NC(=O)c1c(F)cccc1F)Nc1cc(Cl)c(OC(F)(F)C(F)F)c(Cl)c1`, for which the result was inactive.

For `CC1=C2C[C@H]3[C@@H](CC=C4C[C@@H](O)CC[C@@]43C)[C@@H]2CC[C@]12O[C@@H]1C[C@H](C)CN[C@H]1[C@H]2C`, the call was inactive.

With `CCCCCCCCOC(=O)c1ccccc1C(=O)OCCCCCCCC`, the outcome was inactive.

Another assay has the same target. Kind of assay: OT_AR_ARSRC1_0480: Odyssey Thera (OT) 8-hour HEK293T Protein-Complementation Assay for Androgen Receptor/SRC-1 Co-activator (AID 2283354).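 Also: hits raise the complementation signal above DMSO so AC50 marks enhancers.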 In outline:
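HEK293T cells stably expressing AR and SRC-1 fused to split Venus YFP fragments via (Gly4Ser)2 linkers were read 8 h after compound dosing. Complementation was imaged at 488 and 635nm, and nuclear/cytoplasmic fluorescence ratio (488nm) was taken over ≥400 cells; gain-of-signal versus DMSO.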
As to `NS(=O)(=O)C(F)(F)C(F)(F)C(F)(F)C(F)(F)C(F)(F)C(F)(F)C(F)(F)C(F)(F)F`, the compound was called inactive.

`CCNc1nc(NC(C)C)nc(SC)n1`: the outcome was inactive.

`c1cc2ccc3cccc4ccc(c1)c2c34`: the result was inactive.

Take `O=C(N[C@H]1CN2CCC1CC2)c1cc2ccoc2cn1`: the outcome was inactive.

Consider `Cc1ccccc1CO[C@@H]1C[C@@]2(C(C)C)CC[C@]1(C)O2`, for which the compound was called inactive.

`O=C(NC(=O)c1c(F)cccc1F)Nc1cc(Cl)c(OC(F)(F)C(F)F)c(Cl)c1`: the compound was called inactive.

Turning to `CC1=C2C[C@H]3[C@@H](CC=C4C[C@@H](O)CC[C@@]43C)[C@@H]2CC[C@]12O[C@@H]1C[C@H](C)CN[C@H]1[C@H]2C`, the call was inactive.

Take `CCCCCCCCOC(=O)c1ccccc1C(=O)OCCCCCCCC`: the outcome was inactive.

The next assay addresses Estrogen receptor (Homo sapiens) + Estrogen receptor beta (Homo sapiens) (UniProt P03372+Q92731). As to the kind of experiment: OT_ER_ERaERb_1440: Odyssey Thera (OT) 24-hour HEK293T Protein-Complementation Assay for Estrogen Receptor-alpha/-beta Homodimer (AID 2283356).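 Also: heteromer of ER alpha and ER beta binding domains; hits raise reporter fluorescence and both agonists and antagonists give an increase.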 In outline:
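Fragment complementation between ER alpha (310-547) and ER beta (263-489) ligand-binding domains in HEK293T cells; signal read 24 h post-dosing by laser scanning cytometer. Gain of fluorescence relative to DMSO fitted.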
On to `NS(=O)(=O)C(F)(F)C(F)(F)C(F)(F)C(F)(F)C(F)(F)C(F)(F)C(F)(F)C(F)(F)F`, for which the AC50 was 80.2 µM (active).

In the case of `Cc1ccccc1[N+](=O)[O-]`, the result was inactive.

Take `Cc1cc2c3c(c1)C(c1ccccc1)=N[C@@H](NC(=O)c1ccncc1)C(=O)N3CC2`: the outcome was inactive.

On to `O=C(N[C@H]1CN2CCC1CC2)c1cc2ccoc2cn1`, for which the result was inactive.

`Clc1ccc(Cl)cc1`: the outcome was inactive.

As for `C1CC2OC2CC1C1CO1` (stereo not given), the result was inactive.

With `CC#Cc1cc(C)nc(Nc2ccccc2)n1`, the outcome was inactive.

As for `CCC(C)c1cc([N+](=O)[O-])cc([N+](=O)[O-])c1O` (stereo not given), the result was inactive.

For the compound `O=S(=O)(O)C(F)(F)C(F)(F)C(F)(F)C(F)(F)F`, the outcome was inactive.

Turning to `CC(C)C(=O)OCC(C)(C)C(OC(=O)C(C)C)C(C)C` (stereo not given), the result was inactive.

For `Cc1cccc(C)c1N`, the result was inactive.

On to `O=C(NC(=O)c1c(F)cccc1F)Nc1cc(Cl)c(OC(F)(F)C(F)F)c(Cl)c1`, for which the result was inactive.

`OCC(O)CO`: the outcome was inactive.

Regarding `CN(C)CCO`, the outcome was inactive.

On to `CCCCCCCCOC(=O)c1ccccc1C(=O)OCCCCCCCC`, for which the outcome was inactive.

Take `CN(C)c1nc(=O)n(C2CCCCC2)c(=O)n1C`: the result was inactive.

The target in a further assay is Estrogen receptor beta (Homo sapiens) (UniProt Q92731). As to the kind of experiment: OT_ER_ERbERb_0480: Odyssey Thera (OT) 8-hour HEK293T Protein-Complementation Assay for Estrogen Receptor-beta/-beta Homodimer (AID 2283357).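 Also: active means signal gain over DMSO baseline.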 In outline: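 Readout: increase in mean fluorescence intensity (nucleus for agonists; nucleus plus cytoplasm for antagonists) relative to DMSO, from a reporter-fragment complementation of human ER-beta LBD homodimer in HEK293T cells dosed 8 hours.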
Sequence of Estrogen receptor beta (Homo sapiens) (Q92731 whole entry, looked up, the tested form may be a part): as the sequence (Q92731 whole entry, looked up, the tested form may be a part) above
`NS(=O)(=O)C(F)(F)C(F)(F)C(F)(F)C(F)(F)C(F)(F)C(F)(F)C(F)(F)C(F)(F)F`: the half-maximal activity concentration (AC50) was 86.7 µM (active).

For the compound `CCNc1nc(NC(C)C)nc(SC)n1`, the compound was classed as inactive.

Regarding `Cc1ccccc1O`, the result was inactive.

In the case of `Clc1ccc(C(c2ccccc2Cl)C(Cl)(Cl)Cl)cc1` (stereo not given), the AC50 is 2.09 µM (active) and 3.59 µM (active) and 1.83 µM (active).

Turning to `O=C(N[C@H]1CN2CCC1CC2)c1cc2ccoc2cn1`, the call was inactive.

As to `C1CC2OC2CC1C1CO1` (stereo not given), the call was inactive.

As for `CC#Cc1cc(C)nc(Nc2ccccc2)n1`, the outcome was inactive.

Consider `CCC(C)c1cc([N+](=O)[O-])cc([N+](=O)[O-])c1O` (stereo not given), for which the call was inactive.

On to `O=S(=O)(O)C(F)(F)C(F)(F)C(F)(F)C(F)(F)F`, for which the compound was classed as inactive.

`CC(C)C(=O)OCC(C)(C)C(OC(=O)C(C)C)C(C)C` (stereo not given): the call was inactive.

For the compound `Cc1cccc(C)c1N`, the compound was called inactive.

Consider `O=C(NC(=O)c1c(F)cccc1F)Nc1cc(Cl)c(OC(F)(F)C(F)F)c(Cl)c1`, for which the result was inactive.

Consider `OCC(O)CO`, for which the compound was classed as inactive.

Consider `CCC(C)(CC)c1cc(NC(=O)c2c(OC)cccc2OC)on1`, for which the compound was called inactive.

Take `CN(C)CCO`: the result was inactive.

With `CCCCCCCCOC(=O)c1ccccc1C(=O)OCCCCCCCC`, the outcome was inactive.

`CN(C)c1nc(=O)n(C2CCCCC2)c(=O)n1C`: the call was inactive.

A further assay concerns the target human Peroxisome Proliferator-activated Receptor alpha (PPARa), PPARA (gene 5465) (UniProt Q07869). As to the kind of experiment: NVS_NR_hPPARa: NovaScreen (NVS) Nuclear Receptor Binding Assay for human Peroxisome Proliferator-activated Receptor alpha (PPARa) (AID 2283359).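 Also: activity means loss of TR-FRET signal versus DMSO baseline.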 The method in brief:
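Cell-free binding assay with extracted human protein, read by TR-FRET 1 h after chemical dosing. Loss of signal relative to DMSO baseline indicates binding. Primary screen used duplicate single concentration (25 uM); actives followed up in concentration series.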
`NS(=O)(=O)C(F)(F)C(F)(F)C(F)(F)C(F)(F)C(F)(F)C(F)(F)C(F)(F)C(F)(F)F`: the outcome was inactive.

For `Cc1cc2c3c(c1)C(c1ccccc1)=N[C@@H](NC(=O)c1ccncc1)C(=O)N3CC2`, the compound was called inactive.

For the compound `c1cc2ccc3cccc4ccc(c1)c2c34`, the call was inactive.

With `O=S(=O)(O)C(F)(F)C(F)(F)C(F)(F)C(F)(F)F`, the outcome was inactive.

As to `OCC(O)CO`, the call was inactive.

For a further assay, the target named is Retinoic acid receptor alpha (Homo sapiens) (UniProt P10276). Kind of assay: NVS_NR_hRARa_Agonist: NovaScreen (NVS) Nuclear Receptor Binding Assay for human Retinoic Acid Alpha Receptor Agonism (RAR) (AID 2283361). The method in brief: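 Cell-free TR-FRET binding read-out with extracted human RARα protein, read 2 h after compound addition. Gain of signal scored against DMSO baseline. Primary screen at a single 25 uM in duplicate; actives then retested in concentration series.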
Sequence of Retinoic acid receptor alpha (Homo sapiens) (P10276 whole entry, looked up): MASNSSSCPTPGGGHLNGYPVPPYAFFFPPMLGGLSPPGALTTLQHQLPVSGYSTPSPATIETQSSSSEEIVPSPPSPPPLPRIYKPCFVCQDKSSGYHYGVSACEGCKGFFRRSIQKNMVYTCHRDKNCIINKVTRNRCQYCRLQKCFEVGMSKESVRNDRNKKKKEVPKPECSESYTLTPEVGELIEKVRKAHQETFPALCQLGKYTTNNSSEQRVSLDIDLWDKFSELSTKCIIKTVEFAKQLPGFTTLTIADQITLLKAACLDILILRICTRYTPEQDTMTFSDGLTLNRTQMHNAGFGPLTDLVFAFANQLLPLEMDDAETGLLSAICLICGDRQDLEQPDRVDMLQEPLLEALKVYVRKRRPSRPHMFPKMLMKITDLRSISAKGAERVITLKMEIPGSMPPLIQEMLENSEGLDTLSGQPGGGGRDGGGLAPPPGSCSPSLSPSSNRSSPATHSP
As to `ClC1=C(Cl)[C@]2(Cl)[C@@H]3[C@@H]4C[C@@H]([C@H]5O[C@@H]45)[C@@H]3[C@@]1(Cl)C2(Cl)Cl`, the compound was classed as inactive.

Consider `COS(=O)(=O)OC`, for which the compound was called inactive.

For `CC1=C2C[C@H]3[C@@H](CC=C4C[C@@H](O)CC[C@@]43C)[C@@H]2CC[C@]12O[C@@H]1C[C@H](C)CN[C@H]1[C@H]2C`, the result was inactive.

For a further assay, the target named is Glucocorticoid receptor (Homo sapiens) (UniProt P04150). As to the kind of experiment: NVS_NR_hGR: NovaScreen (NVS) Nuclear Receptor Binding Assay for human Glucocorticoid Receptor (GR) (AID 2283363).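 As to AC50: activity is loss of specific radioligand binding signal relative to DMSO.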 The method in brief:
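Cell-free radioligand binding with extracted receptor protein, read by filter-based scintillation counting 16 hours after dosing. Loss of specific signal versus DMSO baseline was scored. Primary screen ran in duplicate at 25 uM; actives were followed up in concentration series.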
On to `ClC1=C(Cl)[C@]2(Cl)[C@@H]3[C@@H]4C[C@@H]([C@H]5O[C@@H]45)[C@@H]3[C@@]1(Cl)C2(Cl)Cl`, for which the outcome was inactive.

As to `O=C(O)C(F)(F)C(F)(F)C(F)(F)C(F)(F)C(F)(F)C(F)(F)C(F)(F)C(F)(F)C(F)(F)F`, the compound was classed as inactive.

With `OCC(O)CO`, the concentration at half-maximal activity (AC50) was 4.96 µM (active).
